Hit rate of the full screen: of about 96,000 compounds, about 20,000 (21%) were called active.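 How the source made its calls: active means CYP2C19 inhibition above a set limit at 5 µM in the primary screen (cut at about 50% in these data); inactive means the rest.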 Only a sample is shown.

The inhibition is the drop in the measured response relative to a control, in per cent.

Sequence of Cytochrome P450 2C19 (Homo sapiens) (P33261 whole entry, looked up): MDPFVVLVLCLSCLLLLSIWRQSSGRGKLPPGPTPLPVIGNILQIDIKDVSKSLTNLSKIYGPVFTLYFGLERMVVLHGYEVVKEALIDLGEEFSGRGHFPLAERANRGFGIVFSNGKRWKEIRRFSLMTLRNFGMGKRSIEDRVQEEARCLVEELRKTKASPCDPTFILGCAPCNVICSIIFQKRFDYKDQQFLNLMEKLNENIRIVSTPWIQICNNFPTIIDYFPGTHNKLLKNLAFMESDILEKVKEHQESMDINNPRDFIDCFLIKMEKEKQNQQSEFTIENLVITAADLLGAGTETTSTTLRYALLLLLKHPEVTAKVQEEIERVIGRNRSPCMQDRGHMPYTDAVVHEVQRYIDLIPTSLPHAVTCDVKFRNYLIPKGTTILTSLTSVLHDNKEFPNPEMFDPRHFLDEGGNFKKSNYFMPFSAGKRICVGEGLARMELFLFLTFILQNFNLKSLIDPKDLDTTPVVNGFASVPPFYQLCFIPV

This assay concerns the target Cytochrome P450 2C19 (Homo sapiens) (UniProt P33261). In words: blockers of cytochrome P450 2C19 activity – biochemical, luminescence, ADME assay, primary screen (AID 778).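 Further: plate controls were negative control wells for no effect and 2.5 mM tranylcypromine positive control for full effect.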 As to conditions: CYP2C19 Supersomes, luciferin-H EGE luminescence, 30 min; at 5 µM; active compounds read high.
For `CC1CCC(NC(=O)c2ccc(N3CCCC3=O)cc2)CC1` (configuration not stated), the inhibition is -0.4% (inactive).

Take `CCOc1ccc(C(=O)NC(C(=O)NCc2ccccn2)C(C)C)cc1` (configuration not stated): the inhibition is 26.7% (inactive).

For `O=C(Nc1ccc2c(c1)CCC2)c1cccc(S(=O)(=O)N2CCN(c3ccc(F)cc3)CC2)c1`, the inhibition was 26% (inactive).

As for `CCOC(=O)c1cc2c(ccn2C)n1CC(=O)N1CCC(C)CC1`, the inhibition is 55.4% (active).

On to `Cc1ccc(C(=O)CS(C)(=O)=O)cc1`, for which the inhibition was 1% (inactive).

`Cc1cccc(NC(=O)CSc2nnc(-c3ccco3)o2)c1`: the inhibition was -7.9% (inactive).

As to `CCc1nc(N2CCN(c3nc(C)cc(C)n3)CC2)c2oc3ccccc3c2n1`, the inhibition is 8.3% (inactive).

Take `O=C1c2ccccc2C(Nc2ccc3c(c2)OCCO3)N1Cc1ccco1` (configuration not stated): the inhibition was 72.9% (active).

Turning to `Fc1ccc2nc(Nc3nc4c(s3)CCCC4)sc2c1`, the inhibition was -8.1% (inactive).

Consider `Cc1cccc(NC(=O)c2cc(N3C(=O)CCC3=O)ccc2Cl)n1`, for which the inhibition is 14.7% (inactive).

Take `O=C(NC1CCN(Cc2ccccc2)CC1)c1ccccc1F`: the inhibition was 6.3% (inactive).

Consider `OC(COc1cccc2ccccc12)CN1CCN(c2ccccn2)CC1` (configuration not stated), for which the inhibition was 88.8% (active).

Regarding `CC(=O)N1CCN(C(=O)c2cccc(S(=O)(=O)Nc3ccc(C)cc3)c2)CC1`, the inhibition was 11.6% (inactive).

In the case of `CCOC(=O)c1ccc(COC(=O)CCc2nc(-c3ccccc3)c(-c3ccccc3)o2)cc1`, the inhibition was 34.1% (inactive).

For `O=C(CN1CCN(c2ccccc2F)CC1)c1ccc2c(c1)OCO2`, the inhibition is 67.3% (active).

On to `COC(=O)CSc1nc(C2CC2)nc2ccccc12`, for which the inhibition is 63.2% (active).

As to `FC(F)Oc1ccccc1C1CC(c2ccc(Br)s2)Nc2ncnn21` (configuration not stated), the inhibition was 98.5% (active).

`Cc1c(C(=O)OC(C)C)sc(NC(=O)c2cccnc2)c1C#N`: the inhibition is 1.5% (inactive).

Regarding `NC(=O)COc1ccc2c3c(c(=O)oc2c1)CCCCC3`, the inhibition was -3.8% (inactive).

With `O=C(c1ccco1)N1CCN(c2cccc(Cl)c2)CC1`, the inhibition is 19.9% (inactive).

As to `CO/N=C/c1ccc(N2CCN(C(=O)c3cccc(Cl)c3)CC2)c([N+](=O)[O-])c1`, the inhibition is 33.8% (inactive).

Regarding `Cc1[nH]c(=O)c(C(=O)/C=C/c2ccccc2)c2c1CCCC2`, the inhibition was 80.5% (active).

As for `CC(C)C(=O)NC(=S)Nc1ccccc1F`, the inhibition was 25.4% (inactive).

For the molecule `O=C(O)c1ccccc1-c1ccccc1C(=O)Nc1cccc2ccccc12`, the inhibition was 0.9% (inactive).

Take `Cn1c(=O)oc2cc(S(=O)(=O)N3CCC(C(=O)Nc4ccc(OC(F)(F)F)cc4)CC3)ccc21`: the inhibition is 30.4% (inactive).

For `CCCCCN(C(=O)NC(=O)Nc1ccccc1OC)S(C)(=O)=O`, the inhibition is 39.3% (inactive).

As to `Cc1cc(C)c2nc(NC(=O)C3CCCO3)sc2c1` (configuration not stated), the inhibition is 14.4% (inactive).

On to `CCOC(=O)N1CCN(C(=O)Cc2ccc(-n3c(=S)[nH]c4ccccc4c3=O)cc2)CC1`, for which the inhibition is 17.9% (inactive).

`CC1(C)Cc2nc3sc4c(SCC(=O)NC(c5ccccc5)c5ccccc5)ncnc4c3cc2CO1`: the inhibition is 15.3% (inactive).

For the molecule `Cc1ccc(-c2nc(CS(=O)CC(=O)N3CCN(c4ncccn4)CC3)c(C)o2)cc1` (configuration not stated), the inhibition was 24.1% (inactive).

Turning to `O=C(Cc1ccc(S(=O)(=O)N2CCOCC2)s1)NCCC(c1ccccc1)c1ccccc1`, the inhibition is 41.9% (inactive).

Turning to `C/C(=N\NC(=O)Cc1ccc(Cl)cc1)c1ccccn1`, the inhibition is 39.5% (inactive).

With `O=C(c1ccccc1)N1CCN(c2ccc([N+](=O)[O-])c(NCc3ccco3)c2)CC1`, the inhibition was 82.3% (active).

As for `O=C(CN1C(=O)c2ccccc2S1(=O)=O)N1CCc2ccccc21`, the inhibition is -7.4% (inactive).

As to `CCOCCCNC(=O)C(NC(=O)CNC(=O)c1ccccc1)c1ccc(C)cc1` (configuration not stated), the inhibition was -8.2% (inactive).

As for `O=C(OCC#CCSc1nnc(-c2ccncc2)o1)c1sc2ccccc2c1Cl`, the inhibition is -11.8% (inactive).

Take `Cc1c(CCO)c(=O)[nH]n1C(=O)c1c(F)cccc1F`: the inhibition is 10% (inactive).

`CC(Oc1ccc(Cl)cc1)C(=O)OCC(=O)Nc1ncc(Cl)cc1Cl` (configuration not stated): the inhibition is 24.2% (inactive).

In the case of `Cc1ccc(-n2nc3cc(Cl)c(NC(=O)c4ccco4)cc3n2)cc1`, the inhibition was 10.3% (inactive).

Regarding `Cc1ccc(NC(=O)N2CCC(O)(c3cccnc3)CC2)cc1`, the inhibition is 2.2% (inactive).

As for `Cc1ccnc(-n2sc3ccccc3c2=O)n1`, the inhibition is 9.8% (inactive).

With `CCOC(=O)C1C(=O)C=C(c2ccc(OC)cc2)CC1c1ccco1` (configuration not stated), the inhibition is 28.1% (inactive).

In the case of `COc1cccc(N2CCN(C(=O)Nc3ccc4c(c3)NC(=O)CO4)CC2)c1`, the inhibition was -6.5% (inactive).

Turning to `CCOC(=O)c1[nH]c2ccc(C)cc2c1N=C(C)N(C)C`, the inhibition is -13% (inactive).

Take `CCOC(=O)Cc1c(C)nc2c(C#N)c(C)nn2c1C`: the inhibition was 12.9% (inactive).

For `COCCNC(=O)c1onc(CSc2cccc(C)c2)c1C(=O)O`, the inhibition is 39.1% (inactive).

On to `COc1ccc(CCNC(=O)C2CCN(c3nn4c(=O)cc(C)nc4s3)CC2)cc1OC`, for which the inhibition was -7% (inactive).

As to `CCCSc1nsc(N)n1`, the inhibition was 15.5% (inactive).

On to `CCOC(=O)N1CCN(CC(=O)n2c(C)c(C)c3ccccc32)CC1`, for which the inhibition is 37.1% (inactive).

Take `CCOc1nc(-c2ccc(OC)cc2)ccc1-c1noc(-c2cc(OC)c(OC)c(OC)c2)n1`: the inhibition was 8% (inactive).

For the molecule `CCOC(=O)CSc1nnc(NC(=O)c2cccc(S(=O)(=O)N3CCCCC3)c2)s1`, the inhibition is 7.4% (inactive).

In the case of `Nc1c(-c2ccc(F)cc2)cnn1C1CCS(=O)(=O)C1` (configuration not stated), the inhibition is -15.6% (inactive).

In the case of `CC(C)(C)c1cc(CN2CCN(CCC#N)CC2)cc(C(C)(C)C)c1O`, the inhibition is -2.1% (inactive).

Turning to `CC(=O)Nc1ccc(S(=O)(=O)Nc2cccc(NC(=O)C(C)(C)C)c2)cc1`, the inhibition is 32.2% (inactive).

For `CCOc1ccc(CCNC(=O)C2CCN(c3ccc(N4CCOCC4)nn3)CC2)cc1OCC`, the inhibition was 13.9% (inactive).

Take `O=C(NCc1cccs1)c1ccc2c(c1)ncn2C1CCCC1`: the inhibition was 5.6% (inactive).

Regarding `COC(=O)c1sc2ncccc2c1OCc1ccc(Cl)cc1Cl`, the inhibition is -1.5% (inactive).

With `CCCCOC(=O)NCN1C(=O)C2C3C=CC(C3)C2C1=O` (configuration not stated), the inhibition was -6.3% (inactive).

For `CS(=O)(=O)N1CCCC(C(=O)N2CCOCC2)C1` (configuration not stated), the inhibition was -12.2% (inactive).

As for `COc1ccccc1N1CC(O)=C(c2nc3ccccc3s2)C1=N`, the inhibition was 50.8% (active).

`CCOC(=O)C1=C(c2ccccc2)O/C(=C(/C(=O)OC)C(F)(F)F)S1`: the inhibition is 11.1% (inactive).

Consider `O=C(COC(=O)c1ccccc1C(=O)c1ccccc1)c1ccco1`, for which the inhibition was 84.4% (active).

Turning to `Cc1nc2ccccc2c2oc(C(=O)NCCCN3CCC(C)CC3)cc12`, the inhibition was -6.7% (inactive).

`COc1ccc2c(CC(=O)Nc3nnc(C4CC4)s3)coc2c1`: the inhibition was 12.6% (inactive).

For the molecule `CCOC(=O)C1CCCN(C(=O)C2CCN(c3nnc(-n4cccc4)s3)CC2)C1` (configuration not stated), the inhibition was 5.1% (inactive).

Regarding `Cc1ccc(-n2nc(N)c3c(=O)oc(N(C)C)nc32)cc1`, the inhibition is 17.8% (inactive).

Consider `Cc1cc(C)c(C)c(S(=O)(=O)Nc2ccc(O)cc2)c1C`, for which the inhibition is 50.9% (active).

In the case of `CC(=O)NS(=O)(=O)c1ccc(NC(=O)/C=C/c2ccccc2Cl)cc1`, the inhibition was 4% (inactive).

As for `CSC1=NCCN1C(=O)c1ccc(S(=O)(=O)N2CCOCC2)cc1`, the inhibition was 13.3% (inactive).

Regarding `CC(=O)CSc1nnc(CSc2ncccn2)n1C1CCCCC1`, the inhibition was -8.3% (inactive).

Regarding `CC(C)CNC(=O)c1cc(-c2ccc(Br)cc2)on1`, the inhibition is -6.3% (inactive).

For the molecule `CCOC(=O)N1CCN(CC(=O)Nc2cc(C)nn2-c2nc3ccccc3s2)CC1`, the inhibition is 39.8% (inactive).

Consider `CC1(C)COC(c2cccn2Cc2ccccc2Cl)=N1`, for which the inhibition is 2.4% (inactive).

As to `Cn1c(=O)c2c(ncn2CC(=O)N2CCN(c3ccccc3)CC2)n(C)c1=O`, the inhibition was 4.9% (inactive).

`O=C1CSC(=O)N1CCOCCN1C(=O)CSC1=O`: the inhibition was 15.9% (inactive).

Consider `COC(=O)c1ccccc1NC(=O)c1ccccc1NS(C)(=O)=O`, for which the inhibition was 62.7% (active).

For `O=C(/C=C/c1ccco1)Nc1ccc(Oc2ccccc2)cc1`, the inhibition is 8.4% (inactive).

Take `CC(C)c1ccc(NC(=O)NC2CCCCC2)cc1`: the inhibition was -15.2% (inactive).

In the case of `Nc1ncc(-c2cc3ccccc3oc2=O)s1`, the inhibition is 51.3% (active).

For `COC(=O)c1sccc1NC(=O)c1cc(OC)c(OC)c(OC)c1`, the inhibition was 5.1% (inactive).

As to `COc1ccc(-n2nnnc2SCC(=O)c2ccc(OC)c(OC)c2)cc1`, the inhibition was 66.5% (active).

Turning to `CSC1=N/C(=C\C=C\c2cccs2)C(=O)S1`, the inhibition was -11% (inactive).

As for `O=C(O)CC(Cn1cnnn1)c1ccccc1` (configuration not stated), the inhibition was -11.5% (inactive).

For the molecule `CCOC(=O)c1c(NC(=O)CCCN2CCOCC2)sc2c1CC(C)(C)OC2`, the inhibition was 9.3% (inactive).

For the molecule `CCCSc1nc2c(c(=O)[nH]c(=O)n2C)n1CCc1ccccc1`, the inhibition is 26% (inactive).

On to `Cc1cc(C)cc(N(CC(=O)Nc2c(C)n(C)n(-c3ccccc3)c2=O)S(C)(=O)=O)c1`, for which the inhibition is 63.2% (active).

`CN1/C(=C\C(=O)c2oc3ccccc3c2N)C(C)(C)c2ccccc21`: the inhibition was 47.9% (inactive).

On to `COc1ccc(C2C(C#N)=C(N)Oc3n[nH]c(C)c32)cc1CN1CCN(c2ccc(F)cc2)CC1` (configuration not stated), for which the inhibition was 70.4% (active).

`O=C(CSc1nnc(-c2cnccn2)n1Cc1ccco1)c1ccc(Cl)c(Cl)c1`: the inhibition was 5.6% (inactive).

As to `COc1ccc(C(=O)NC(=S)Nc2ccccc2N2CCN(S(C)(=O)=O)CC2)cc1OC`, the inhibition was 75.2% (active).

Consider `COc1ccc(C(=O)Nc2ccc(S(=O)(=O)NC(C)C)cc2)cc1`, for which the inhibition is 42.9% (inactive).

Regarding `O=C(COc1ccc(Cl)cc1)NCCSc1ccccc1`, the inhibition was 14.6% (inactive).

For `CCCOc1ccc(CN(CCO)CCO)cc1C(=O)OC`, the inhibition was 0.9% (inactive).

For the molecule `CCOc1ccc(NCCC(=O)c2ccc3c(c2)OCO3)cc1`, the inhibition was 37.9% (inactive).

On to `COc1ccc(N2CCN(CCNC(=O)CCN3C(=O)COc4ccccc43)CC2)cc1`, for which the inhibition is 6.4% (inactive).

Turning to `CC(C)(O)C#Cc1ccc(C(=O)N2CCC(C(N)=O)(N3CCCCC3)CC2)cc1`, the inhibition is 14.8% (inactive).

Consider `O=C(NCCCCCCNC(=O)NCc1ccco1)NCc1ccco1`, for which the inhibition was -12.7% (inactive).

The values above are taken from PubChem BioAssay AID778 (Sanford-Burnham Center for Chemical Genomics, 2007).
